Test results reported in paper PMC5540273 (PLoS ONE, 2017).

System: DAPK3
Conditions: concentration: 1 μM,replicates: in singlicate; n = 1
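Further: KINOMEscan kinase panel screen.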

SMILES	%Inh
C[C@@H]1CCN(C(=O)CC#N)C[C@@H]1N(C)c1ncnc2[nH]ccc12	4%
CC(C)Nc1cc(-c2ccc3c(N)n[nH]c3c2)nc(N)n1 [GSK2221681]	51%
CCN(CC)CCCCNc1ncc2cc(-c3c(Cl)cccc3Cl)c(NC(=O)NC(C)(C)C)nc2n1	0%
Cl.Oc1cc(-c2nc(-c3ccccc3)[nH]c2-c2ccncc2)ccc1Cl [SB-386023]	0%
C[C@H]1Oc2cc(cnc2N)-c2c(nn(C)c2C#N)CN(C)C(=O)c2ccc(F)cc21	16%
Cl.Cl.Nc1nc(-c2ccc3c(N)n[nH]c3c2)cc(N2CCCC(NC(=O)c3ccccc3)C2)n1 (stereo not shown) [GSK2286775]	13%
Cc1cc2cn[nH]c2cc1-c1cccc2c(N)c(C(N)=O)nnc12	32%
CCn1c(-c2nonc2N)nc2c(C#CC(C)(C)O)nc(OCCN)cc21.Cl.Cl [GSK902056]	21%
C=CC(=O)Nc1cc2c(Nc3ccc(F)c(Cl)c3)ncnc2cc1OCCCN1CCOCC1 [GW781483]	0%
Nc1nc(Nc2ccccc2)cc(-c2ccc3c(N)n[nH]c3c2)n1 [GSK2225749]	62%
Cc1cc(C(=O)Nc2ccc(Oc3ccc4nc(NC(=O)C5CC5)cn4n3)cc2)nn1-c1ccccc1	10%
C[C@@H](Oc1cc(-c2cnn(C3CCNCC3)c2)cnc1N)c1c(Cl)ccc(F)c1Cl	15%
NC(=O)c1cc(-c2ccccc2)cc2c(C3CCNCC3)c[nH]c12 [GSK301362]	40%
